# High-throughput results deposited in PubChem BioAssay by several laboratories.
# ssDAF-12 act: activates DAF-12 receptor from parasite S. stercoralis; actives 1% (n = 370,000); activation, % at 6.8 µM; AID 652126; HEK293 ssDAF-12/GRIP1 lit1-tk-luc reporter, luminescence; % of 3 µM dafachronic acid response;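 active means activation above the mean over all tested compounds plus 3 SD, cut at about 0.9% in these data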
# NR1D1 modulator: Rev-erb alpha (human) modulation; P20393; actives 0.79% (n = 370,000); Rev-erbα–FITC-DNA binding, fluorescence polarization, 90 min; activity, % at 10 µM; AID 1259318;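 active means activity above about 14%, limit read from the data; passing the limit was not always enough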
# DAX1 inh-1: DAX1 (NR0B1) inhibition, primary screen; HEK293T StAR-luciferase reporter, SF-1/DAX-1 repression relief; inhibition, % at 6.8 µM; actives 1.1% (n = 370,000); AID 652010;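 active means inhibition above the mean over all tested compounds plus 3 SD, cut at about 3.6% in these data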;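 further: higher inhibition means more luminescence from relief of DAX-1 repression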
# hcDAF12 agonist: activators of H. contortus DAF-12 nuclear receptor | activation, % at 6.8 µM | HEK293 hcDAF-12 lit1-tk-luc reporter, luminescence; 0% DMSO, 100% Δ7-dafachronic acid | actives 1.4% (n = 370,000) | AID 652067;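 active means activation above the mean of all tested compounds plus 3 SD, cut at about 5.5% in these data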
# DAX1 inh-2: inhibitors of human orphan nuclear receptor DAX1 (NR0B1); HEK293 Gal4-DAX1 luciferase reporter, luminescence; inhibition, % at 6.75 µM; actives 0.99% (n = 340,000); P51843;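 active means inhibition above the mean over all tested compounds plus 3 SD, cut at about 4.2% in these data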;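 further: inhibition shows as a rise in luminescence from relieved DAX1 repression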
# Target sequence (P51843 207-470 limits assumed): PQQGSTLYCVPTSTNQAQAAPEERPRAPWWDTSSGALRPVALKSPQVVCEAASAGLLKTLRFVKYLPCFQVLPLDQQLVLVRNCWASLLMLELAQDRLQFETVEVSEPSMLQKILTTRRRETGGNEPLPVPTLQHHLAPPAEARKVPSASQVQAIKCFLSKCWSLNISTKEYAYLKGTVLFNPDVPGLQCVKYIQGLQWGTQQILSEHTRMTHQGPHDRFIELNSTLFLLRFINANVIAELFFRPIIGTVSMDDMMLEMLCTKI
# hgDAF-12 ag: agonists of H. glycines DAF-12 nuclear receptor; HEK293 GAL4-hgDAF12 UAS-luciferase reporter, agonist luminescence; normalized to butyrate control; activation, % at 6.8 µM; actives 1.8% (n = 370,000); AID 687014;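 active means activation above a cutoff set at the mean of all screened compounds plus 3 SD, cut at about 10% in these data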
# LXRb hcDAF ctr: activates human LXR-beta, counter-screen for hcDAF-12 agonists. shares compounds with hcDAF12 agonist. HEK293 Gal4-LXR tk-luc reporter, luminescence, 24 h; normalized: DMSO 0%, positive control 100%. activation, % at 6.8 µM. 3,400 tested, under 10 active;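 active means mean percent activation of the reporter above a cutoff set as the average over tested compounds plus their standard deviation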
# Target sequence (P55055 whole entry, looked up, the tested form may be a part): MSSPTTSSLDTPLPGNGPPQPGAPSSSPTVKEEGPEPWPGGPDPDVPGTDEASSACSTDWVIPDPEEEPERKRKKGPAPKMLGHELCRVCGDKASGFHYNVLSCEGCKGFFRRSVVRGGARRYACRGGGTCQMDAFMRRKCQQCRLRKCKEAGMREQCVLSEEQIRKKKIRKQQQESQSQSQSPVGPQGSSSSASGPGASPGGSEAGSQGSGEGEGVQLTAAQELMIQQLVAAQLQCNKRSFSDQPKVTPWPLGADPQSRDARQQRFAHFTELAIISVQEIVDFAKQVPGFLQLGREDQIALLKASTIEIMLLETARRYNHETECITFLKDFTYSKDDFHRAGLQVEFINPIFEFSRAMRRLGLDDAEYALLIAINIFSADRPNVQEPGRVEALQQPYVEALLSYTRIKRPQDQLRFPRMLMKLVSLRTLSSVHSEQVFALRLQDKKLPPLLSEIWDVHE
# hcDAF12 conf: confirmation of H. contortus DAF-12 agonists; shares compounds with hcDAF12 agonist; HEK293 hcDAF-12 lit1-tk-luc reporter, luminescence; % of Δ7-dafachronic acid response; activation, % at 6.8 µM; actives 61% (n = 3,400); AID 743032;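 active means mean activation across triplicate tests above the threshold derived from the earlier primary screen, cut at about 5.5% in these data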
# hgDAF12 conf: hgDAF-12 agonism, confirmation assay; shares compounds with hgDAF-12 ag; HEK293 GAL4-hgDAF12 luciferase reporter, agonist mode; percent of butyrate response; activation, % at 6.8 µM; actives 80% (n = 3,300); AID 743050;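 active means mean activation over triplicate wells above the hit cutoff derived from the earlier primary screen, cut at about 11% in these data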
# LXRb DAF12 ctr: counter-screen for DAF-12 agonists: agonists of human LXR-beta; AID 743051; 3,300 tested, under 10 active; HEK293 Gal4-LXR luciferase reporter, 24 h; shares compounds with hgDAF-12 ag; activation, % at 6.8 µM;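 active means mean activation of the triplicate above a set limit carried over from the primary screen, none filed active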
# Rev-erbA confirm: confirmation of modulators of human Rev-erb alpha DNA binding. shares compounds with NR1D1 modulator. Rev-erb alpha FITC-DNA binding, fluorescence polarization, 90 min. activation, % at 25 µM. actives 61% (n = 3,000). AID 1259319;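 active means activation at or above a set limit, or at least 3 SD above the negative control mean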
# RORg DNA counter: affects RORgamma DNA binding in a Rev-erb alpha counter-screen. shares compounds with NR1D1 modulator. purified RORgamma protein-FITC-DNA binding, fluorescence polarization. IC50, µM. actives 8% (n = 910);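 active means Compounds whose fitted half-maximal concentration for disrupting protein-DNA binding is below 10 micromolar; the record names Rev-erb in its text, so the target is in doubt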
# Numbers stand for hits; – = inactive; · = not tested or not shown; ! = repeats disagree. Compounds with a hit are over-represented: about 4.8% of the library has one in this group of screens.
SMILES,ssDAF-12 act,NR1D1 modulator,DAX1 inh-1,hcDAF12 agonist,DAX1 inh-2,hgDAF-12 ag,LXRb hcDAF ctr,hcDAF12 conf,Rev-erbA confirm,others
Cc1cc(C)n2nc(-c3ccc(Br)cc3)cc2n1,1.5,27,–,14,4.7,11,–,11,–,
COc1cccc(NC2SC(=O)N(c3ccccc3)C2=O)c1 (stereo not drawn),–,–,5.5,7.1,–,14,–,–,·,hgDAF12 conf=11;LXRb DAF12 ctr=–
Cc1c(C(C)(C)C)sc(=NC(=O)c2ccccc2O)n1C,–,21,–,6.9,–,14,–,14,–,hgDAF12 conf=15;LXRb DAF12 ctr=–
CCCCCC[C@@H](CC)CN(C(=O)Oc1ccccc1)c1ccccc1,–,–,–,–,·,–,·,·,·,
Cc1ccc2nc(-c3cc(-c4ccccc4)no3)cn2c1,–,37,–,8.1,–,12,–,–,19,
O=C(CS(=O)(=O)c1ccccc1)N1CCc2ccccc21,1.9,–,–,12.7,–,21.2,–,9.1,·,hgDAF12 conf=16.6;LXRb DAF12 ctr=–
Cn1c(/C(C#N)=C(\O)c2ccc(Cl)s2)nc2ccccc21,–,50,–,8.0,–,–,–,8.3,–,
CC(C)Cc1cc(C(=O)Nc2cccc(O)c2)no1,–,–,–,8.4,–,18,–,6.5,·,hgDAF12 conf=19;LXRb DAF12 ctr=–
Cc1scc(C(=O)N/N=C/c2ccc(Cl)s2)c1C,–,–,–,8.2,6.2,14.2,–,–,·,hgDAF12 conf=14.8;LXRb DAF12 ctr=–
O=C(Nc1cc(-c2nc3ccccc3s2)ccc1Cl)c1ccc2c(c1)OCO2,1.6,28,–,9.9,–,11,–,6.3,–,
Fc1cccc2sc(Nc3nc4ccccc4s3)nc12,–,40,–,12,–,–,–,11,35,RORg DNA counter=–
Cc1ccc(NP(=O)(c2ccc(N(C)C)cc2NC(=O)c2cccs2)N2CCOCC2)cc1 (stereo not drawn),1.5,24,–,8.4,–,–,–,–,–,
COc1cc(OC)c(NC(=O)CCCn2c(=O)oc3ccccc32)cc1Cl,–,–,–,–,–,–,·,·,·,
CC(C)CSc1nnc2c3ccccc3n(C)c2n1,1.6,20,–,14,10,–,–,11,–,
O=C(c1cc(-c2ccc(Cl)c(Cl)c2)on1)N1CCOCC1,–,–,–,–,–,–,·,·,·,
C=CCN1C(=O)[C@@H](CC(=O)NCC2CCCCC2)[C@]2(C(=O)OCC)CCCCC/C=C/12,–,–,–,–,·,–,·,·,·,
COC(=O)[C@]12C[C@H](CC(=O)NCc3cccc(C(F)(F)F)c3)C(=O)N(Cc3cccc4ccccc34)C1=C[C@H](C1CCCC1)O[C@@H]2C,–,–,–,–,·,–,·,·,·,
NC(=O)c1ncn([C@@H]2O[C@H](C(=O)N[C@H](Cc3c[nH]c4ccccc34)C(=O)N3CCN(C(=O)C4CC4)CC3)[C@@H](O)[C@H]2O)n1,–,–,–,–,·,–,·,·,·,
CN1C(=O)C[C@@](C#N)(C(=O)NCc2ccc3c(c2)OCO3)[C@H]1c1ccccc1,–,–,–,–,·,–,·,·,·,
COCCCNc1nc2c(-c3ccc(C)cc3)nnn2c2ccccc12,3.6,65,–,8.0,–,12,–,8.0,35,RORg DNA counter=–
Cc1cccc(CSc2cn(CC(=O)N3CCOCC3)c3ccccc23)c1,–,–,–,–,5.2,14.2,·,·,·,hgDAF12 conf=13.1;LXRb DAF12 ctr=–
O=C(Nc1ccccc1O)c1csc2c1CCCC2,–,–,–,7.4,–,16.4,–,10.1,·,hgDAF12 conf=13.3;LXRb DAF12 ctr=–
COc1ccc(-c2nnc(SCc3cccc(C)c3)n2N)cc1,–,–,–,–,–,–,·,·,·,
c1ccc(CNC2CCC23CCC(c2ccccc2)CC3)cc1 (stereo not drawn),–,–,–,–,·,–,·,·,·,
CNc1c2cccc(C)c2nc2c(C(=O)NCCN(C)C)cccc12,4.1,15,–,38,–,–,–,–,–,
SMILES,ssDAF-12 act,NR1D1 modulator,DAX1 inh-1,hcDAF12 agonist,DAX1 inh-2,hgDAF-12 ag,LXRb hcDAF ctr,hcDAF12 conf,Rev-erbA confirm,others
O=C(CSc1cccc[n+]1[O-])c1ccccc1Br,–,–,–,–,–,–,·,·,·,
Cc1nc2nc(-c3ccc(F)cc3)cn2nc1C,–,–,–,7.1,–,14.0,–,–,·,hgDAF12 conf=12.3;LXRb DAF12 ctr=–
C[C@H]1COc2cc(Br)ccc2S(=O)(=O)N1Cc1cn(CC2CCCCC2)nn1,–,–,–,–,·,–,·,·,·,
O=C(CCc1ccc(S(=O)(=O)NC2CCCCC2)cc1)NCc1cccnc1,–,–,–,–,–,–,·,·,·,
Cc1ccc2sc(NC(=O)CSc3nc(C)cc(C)c3C#N)nc2c1,0.9,29,4.0,11,–,12,–,11,–,
CN(C)c1ccc(-c2nn3c(-c4ccco4)nnc3s2)cc1,–,–,–,–,·,–,·,·,·,
Cc1cc(C)n2nc(-c3ccc(Cl)cc3)cc2n1,1.9,65,–,13,–,11,–,12,52,RORg DNA counter=–
C[n+]1c2cc(N)ccc2cc2ccc(N)cc21,–,51,–,6.6,–,13!,–,11,29,hgDAF12 conf=–;LXRb DAF12 ctr=–;RORg DNA counter=–
COc1cc(NC(=O)C/C(C)=N/NC(=O)c2cccs2)c(OC)cc1Cl,–,–,4.0,7.9,–,14.9,–,–,·,hgDAF12 conf=–;LXRb DAF12 ctr=–
Cn1c(NC(=O)c2ccccc2)nc(Cc2ccccc2)c1Cc1ccccc1,–,–,–,–,·,–,·,·,·,
N/C(=N\OC(=O)c1cccc2ccccc12)c1cccc([N+](=O)[O-])c1,–,–,–,–,–,–,·,·,·,
O=S1(=O)c2ccc(N3CCCC3)cc2Oc2ccccc2CN1Cc1cn(Cc2ccc(C(F)(F)F)cc2)nn1,–,–,–,–,·,–,·,·,·,
S=C1NCCOc2ccccc21,–,–,–,–,·,–,·,·,·,
CCCC(=O)Nc1ccccc1NC(=O)c1ccc(OCC)cc1,–,–,–,–,–,–,·,·,·,
COc1nc2c(C)cccc2cc1-c1noc(-c2ccco2)n1,–,20,–,6.9,–,–,–,–,–,
OC[C@@H](O)[C@H](O)[C@@H](O)[C@H](O)CO,·,–,·,·,·,·,·,·,·,
